The values below come from ChEMBL document CHEMBL3988442, “University of Dundee, Small-Polar-MMV Screening Library” (2021).

Hit rate of the full screen: of about 48,000 compounds, about 13,000 (27%) showed an effect of 50% or more. The list shows a part of the results.

The test system of this experiment is Wolbachia pipientis. Description: Anti-Wolbachia Cell-Based Screen. Also noted: scale not given: in the data most compounds retested in dose-response had high values. The following applies: 5 µM. The experiment is classed as functional.
With `COCC1CN(C(=O)COc2ccccc2)Cc2cn(C)nc21.O=C(O)C(F)(F)F` (stereo unspecified), the “Percent Effect” value is reported as -8.714%.

`Cc1cc(CN2CCCC2c2c(C)nn(C)c2Cl)no1` (stereo unspecified): the “Percent Effect” value is reported as 7.779%.

With `O=C1[C@H]2CC[C@H](CN(C3CSCCSC3)C2)N1Cc1cscn1`, the “Percent Effect” value came out at 1.539%.

As for `COCCC(=O)N1CCN(CC2CC2)c2ncccc2C1`, the “Percent Effect” value is recorded as -45.17%.

With `COc1cc(CN2CCN(c3cccc(OC)c3)C(=O)C2)cc(OC)c1`, the “Percent Effect” value is recorded as -15.09%.

Take `CCC(=O)Nc1ccc(F)cc1OC`: the “Percent Effect” value was -5.571%.

As to `CSc1ccccc1CN1CCCn2nc(CNC(=O)N(C)C)cc2C1`, the “Percent Effect” value worked out at 2.043%.

For the compound `Cc1nc(C)n(CC2CCCN2CCc2cccs2)n1` (stereo unspecified), the “Percent Effect” value is on record as -19.79%.

Regarding `O=C(Cc1ccccc1F)N1CCCCC1c1ccn2ccnc2n1` (stereo unspecified), the “Percent Effect” value was found to be 125%.

For `CCOC(=O)CSc1nnc(C(N)CC(C)C)o1.Cl` (stereo unspecified), the “Percent Effect” value came to 98.1%.

`Cn1c(C2CCCN2C(=O)CN2CCCC2=O)nc2ccccc21` (stereo unspecified): the “Percent Effect” value is given as 0.4362%.

With `Cc1cccc(C(=O)N(CCCO)S(=O)(=O)c2cccs2)c1`, the “Percent Effect” value is reported as -17.59%.

For `COc1cccc(C(=O)NCc2ccccc2S(=O)(=O)N(C)C)c1`, the “Percent Effect” value is 16.54%.

Consider `O=C(CN1CC(n2cccn2)C1)NCCCN1CCCC1=O`, for which the “Percent Effect” value amounted to 95.99%.

Turning to `COCC(C)N(C)C(=O)c1nc(S(C)(=O)=O)n2ccccc12` (stereo unspecified), the “Percent Effect” value was -2.923%.

Consider `Cc1noc(C)c1CN1C(=O)[C@H]2CC[C@@H]1CN(Cc1cccc(O)c1)C2`, for which the “Percent Effect” value is -12.83%.

On to `CN(C)c1ccc(NC(=O)c2cccc(N(C)C)c2)nc1`, for which the “Percent Effect” value came out at -10.74%.

In the case of `COc1cccc(C(O)CN2CCN(C(=O)CCC(C)C)CC2)c1` (stereo unspecified), the “Percent Effect” value was -9.64%.

Regarding `Cc1cc(C2CCCN2C(=O)NCc2cccc(F)c2)on1` (stereo unspecified), the “Percent Effect” value is on record as -2.715%.

For `CC(C)C(=O)Nc1cccc(CNC(=O)CSCc2ccccn2)c1`, the “Percent Effect” value stood at 119.7%.

For the compound `CN1CCN(C(=O)C2CC=CC2)c2ccccc21`, the “Percent Effect” value was -33.89%.

Regarding `O=C(CC1CC1)NCc1cn2c(n1)CN(C(=O)C1CCOCC1)CC2`, the “Percent Effect” value is 7.38%.

On to `Cc1ccccc1C(NC(=O)CCCS(C)(=O)=O)C(C)(C)C` (stereo unspecified), for which the “Percent Effect” value is given as -11.53%.

With `O=C(Nc1cc(C(F)(F)F)c[nH]c1=O)C1CCNCC1`, the “Percent Effect” value was determined as 76.16%.

As to `Cc1nccc(N2CCC(Cc3cccc(C(=O)O)c3)CC2)n1`, the “Percent Effect” value is reported as 4.494%.

Turning to `NC(=O)CN1CCCC(CCCc2ccccn2)(C(N)=O)C1` (stereo unspecified), the “Percent Effect” value is on record as 100.4%.

For the compound `O=C(O)C(F)(F)F.c1coc(CN2CCO[C@H]3[C@H](OCC4CC4)CC[C@@H]32)c1`, the “Percent Effect” value worked out at 120.5%.

On to `CC(C)N1Cc2c(C(=O)N3CCN(C)CC3)nn(C)c2C1`, for which the “Percent Effect” value is 107%.

Take `O=C(NCCN1CCOCC1)Nc1cc(F)ccc1-n1cccn1`: the “Percent Effect” value is given as -8.933%.

`COCCC(=O)N1Cc2[nH]nc(COc3cccnc3)c2C1`: the “Percent Effect” value is listed as -7.677%.

As for `CS(=O)(=O)N1C[C@@H]2CC[C@H](C1)N(Cc1ccc3nsnc3c1)C2`, the “Percent Effect” value is listed as 5.437%.
